# Bioassay records: PubChem BioAssay, National Center for Advancing Translational Sciences (NCATS)
# Most compounds without a hit are left out; they make up all but 12% or so of the library.
# JMJD2A Tudor inh = qHTS Assay for Inhibitors of JMJD2A-Tudor Domain; Lysine-specific demethylase 4A (Homo sapiens), O75164; AlphaScreen JMJD2A-Tudor / H3K4me3 peptide binding; Potency, µM (doses to about 114 µM), for inactives: top-dose activity change, negative = inhibition, hits mostly inhibitors; 390,000 tested, 4.4% active; AID 504339, 2011; note: % is set by controls: 0 for no effect and ±100 for the full control effect; nearly all actives have a fitted effect of over 50% in size
# L3MBTL1 inh = qHTS Assay for the Inhibitors of L3MBTL1; Lethal(3)malignant brain tumor-like protein 1 (Homo sapiens), Q9Y468; AlphaScreen L3MBTL1–H3K9me1 peptide binding; Potency, µM (highest dose often 57.1 µM), inactives show at the top dose activity, negative = inhibition, most hits filed as inhibitors; 230,000 tested, 0.66% active; note: % is set by controls: 0 for no effect and ±100 for the full control effect; nearly all actives have a fitted effect of over 60% in size
#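 L3MBTL1 (50 nM) pre-complexed 30 min with biotinylated H3(1-15)K9me1 peptide (75 nM), then compounds added for 30 min at room temperature; AlphaScreen streptavidin donor/nickel chelate acceptor beads (10 ug/mL final) read after 30 min dark incubation.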
# BAZ2B block = qHTS Assay for Inhibitors of BAZ2B; AlphaScreen BAZ2B-H3K14Ac peptide displacement; AID 504333, 2011; 360,000 tested, 4.4% active; Potency, µM (highest dose often 114 µM), inactives show top-dose activity change, negative = inhibition, actives largely listed as inhibitors; note: % is set by controls: 0 for no effect and ±100 for the full control effect; nearly all actives have a fitted effect of over 60% in size
# Target sequence (Q9UIF8 whole entry, looked up): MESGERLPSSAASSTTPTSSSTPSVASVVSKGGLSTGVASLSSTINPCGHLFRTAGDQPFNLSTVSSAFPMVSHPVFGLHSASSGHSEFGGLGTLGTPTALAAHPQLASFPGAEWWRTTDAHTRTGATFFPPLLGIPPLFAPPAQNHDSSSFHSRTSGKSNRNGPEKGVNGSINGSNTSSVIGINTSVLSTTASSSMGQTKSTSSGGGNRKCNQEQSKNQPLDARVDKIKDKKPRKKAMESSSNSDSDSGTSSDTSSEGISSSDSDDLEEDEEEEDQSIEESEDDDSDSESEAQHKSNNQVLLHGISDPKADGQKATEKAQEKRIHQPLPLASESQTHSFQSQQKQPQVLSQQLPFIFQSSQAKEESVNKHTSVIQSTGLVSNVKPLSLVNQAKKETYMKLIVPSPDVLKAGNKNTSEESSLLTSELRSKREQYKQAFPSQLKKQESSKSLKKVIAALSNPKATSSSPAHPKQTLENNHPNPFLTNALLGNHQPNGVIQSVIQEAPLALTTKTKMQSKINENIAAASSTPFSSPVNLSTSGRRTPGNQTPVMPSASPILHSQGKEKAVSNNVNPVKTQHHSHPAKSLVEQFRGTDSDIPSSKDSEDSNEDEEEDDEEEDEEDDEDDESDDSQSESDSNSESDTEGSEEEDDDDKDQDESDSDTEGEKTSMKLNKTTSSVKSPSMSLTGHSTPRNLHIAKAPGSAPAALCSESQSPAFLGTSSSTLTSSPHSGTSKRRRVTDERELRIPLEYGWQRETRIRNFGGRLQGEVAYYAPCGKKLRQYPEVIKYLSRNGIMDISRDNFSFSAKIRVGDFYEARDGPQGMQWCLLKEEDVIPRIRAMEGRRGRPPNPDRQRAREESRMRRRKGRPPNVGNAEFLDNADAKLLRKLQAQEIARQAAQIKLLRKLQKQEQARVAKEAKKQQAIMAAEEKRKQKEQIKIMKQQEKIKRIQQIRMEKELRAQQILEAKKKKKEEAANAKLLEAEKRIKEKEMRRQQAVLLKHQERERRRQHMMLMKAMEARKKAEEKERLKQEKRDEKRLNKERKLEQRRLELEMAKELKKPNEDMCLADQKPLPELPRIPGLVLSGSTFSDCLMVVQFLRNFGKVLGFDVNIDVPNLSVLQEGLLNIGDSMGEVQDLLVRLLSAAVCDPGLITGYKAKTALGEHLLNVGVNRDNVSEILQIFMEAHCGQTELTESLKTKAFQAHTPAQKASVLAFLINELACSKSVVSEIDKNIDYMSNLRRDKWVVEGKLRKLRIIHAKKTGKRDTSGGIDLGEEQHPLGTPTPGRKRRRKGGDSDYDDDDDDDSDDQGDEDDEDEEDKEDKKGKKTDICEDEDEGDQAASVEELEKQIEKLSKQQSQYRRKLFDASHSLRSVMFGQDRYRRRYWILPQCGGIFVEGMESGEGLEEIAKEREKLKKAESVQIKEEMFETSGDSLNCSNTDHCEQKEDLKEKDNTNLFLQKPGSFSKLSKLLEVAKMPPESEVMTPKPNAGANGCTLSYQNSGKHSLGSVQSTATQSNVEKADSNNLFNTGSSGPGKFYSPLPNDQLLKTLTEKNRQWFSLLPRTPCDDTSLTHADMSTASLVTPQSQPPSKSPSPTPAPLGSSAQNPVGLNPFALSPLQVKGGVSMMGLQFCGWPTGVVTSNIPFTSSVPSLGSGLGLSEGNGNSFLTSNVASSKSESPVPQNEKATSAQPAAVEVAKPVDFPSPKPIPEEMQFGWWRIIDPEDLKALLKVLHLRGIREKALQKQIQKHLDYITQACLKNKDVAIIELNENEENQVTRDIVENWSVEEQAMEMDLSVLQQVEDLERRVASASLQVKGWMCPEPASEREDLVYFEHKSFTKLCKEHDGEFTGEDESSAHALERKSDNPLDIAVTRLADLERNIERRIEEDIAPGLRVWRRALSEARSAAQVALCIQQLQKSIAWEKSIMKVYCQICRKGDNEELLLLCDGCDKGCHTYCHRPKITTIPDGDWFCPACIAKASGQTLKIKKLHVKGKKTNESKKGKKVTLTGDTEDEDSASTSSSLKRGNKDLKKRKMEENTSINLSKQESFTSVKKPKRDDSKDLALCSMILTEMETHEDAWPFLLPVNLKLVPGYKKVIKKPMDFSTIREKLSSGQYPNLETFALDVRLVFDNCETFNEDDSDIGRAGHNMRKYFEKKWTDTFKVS
#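 In this displacement format the biotinylated H3(5-23) peptide acetylated at Lys14 serves as ligand at 50 nM, with BAZ2B at 50 nM in PBS pH 7.4 containing 0.01% Tween-20. Donor and acceptor beads are 10 ug/mL final.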
# G9a block = qHTS Assay for Inhibitors of Histone Lysine Methyltransferase G9a; Histone-lysine N-methyltransferase EHMT2 (Homo sapiens), Q96KQ7; G9a H3K9 monomethylation, AlphaScreen, 2 h; Potency, µM (titrated, usually from 102 µM), for the others: top-dose activity, negative = inhibition, hits mostly inhibitors; 350,000 tested, 8.8% active; AID 504332, 2011; note: % is set by controls: 0 for no effect and ±100 for the full control effect; nearly all actives have a fitted effect of over 75% in size
#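 Quantitative HTS format: methyltransferase activity on a biotin-tagged H3K9 peptide is measured by AlphaScreen, using a rabbit anti-monomethyl-H3K9 antibody with streptavidin donor and anti-IgG acceptor beads. Final levels are 20 nM enzyme, 500 nM peptide, 20 uM SAM; 2 h RT.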
# HP1b binding inh = HTS for Inhibitors of HP1-beta Chromodomain Interactions with Methylated Histone Tails. AID 540317, 2011. Potency, µM (highest dose often 114 µM), without a hit: at the top dose activity change, negative = inhibition, hits mostly inhibitors. 390,000 tested, 0.56% active. AlphaScreen HP1-beta / biotin-H3K9me3 peptide binding; note: nearly all actives have a fitted effect of over 70% in size
#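 Compound inhibition of the preformed complex between 50 nM HP1-beta and 50 nM biotinylated H3K9me3 peptide was read by AlphaScreen. Buffer was PBS pH 7.4 with 0.01% Tween-20. Incubations ran 30 min at room temperature, with 10 ug/mL donor/acceptor beads.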
# Sfp inh = qHTS Assay for Inhibitors of Bacillus subtilis Sfp phosphopantetheinyl transferase (PPTase); 4'-phosphopantetheinyl transferase ffp (Bacillus subtilis), Q9F4F7; Biochemical Sfp PPTase activity, qHTS; Potency, µM, inactives show largest response in the series, negative = inhibition, most hits filed as inhibitors; 310,000 tested, 3.5% active;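 note: the enzyme is Sfp with the accession as filed and its product quenches rhodamine fluorescence; 0% = enzyme reaction without inhibitor and -100% = no enzyme wells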
#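 After 15 min at room temperature with compound, 15 nM Sfp received 5 uM rhodamine-CoA plus 12.5 uM BHQ-2-ybbR (50 mM Hepes pH 7.6, 10 mM MgCl2). Rate came from the fluorescence difference over 30 min, ex 525/em 598 nm.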
# * hit, by the source's call; ? = inconclusive; . = no result given; [ ] = remark or other dose. Calls come from the whole dose curve; as a rule, active = well fitted curve in the direction sought with a large enough effect; inconclusive = small, poorly fitted or top-dose-only effect, or another doubt; inactive = no such curve, though single readings can be large; an effect the other way counts as inactive or inconclusive. Potency is the fitted concentration of half-maximal effect.
SMILES,JMJD2A Tudor inh,L3MBTL1 inh,BAZ2B block,G9a block,HP1b binding inh,Sfp inh
C/C=C/Cn1c(SC)nc2c1c(=O)[nH]c(=O)n2C,-6%[11.4 µM],1%,-3%,8.9µM*,5%,?
COc1ccc(NC(=O)N2CC[C@@]3(CCCN(C(=O)c4c(C)noc4C)C3)C2)cc1,.,.,.,-3%[12.7 µM],.,1%
Cc1cnc(C(=O)Nc2nnc(C(C)C)s2)cn1,0.28µM*,15%,50µM*,1µM*,28%,?
CN(C)CCSc1nnc2[nH]c3ccccc3c2n1,-9%,-5%,-4%,1.4µM*,26%,-25%
COc1ccc(CCNc2nc(-c3sc(N)nc3C)cs2)cc1OC,56µM*,.,50µM*,?,?,-13%
COc1ccc(Cl)cc1NC(=O)Cn1cnc2c1c(=O)n(C)c(=O)n2C,-9%,.,0%,-3%[59 µM],48%,.
COc1ccc(N2CCC(CNC(=S)Nc3cc(C)ccc3C)C2)cc1 (centres undefined),40µM*,.,32µM*,?,?,-3%
COc1ccc(N2CC(c3nc(-c4cc(OC)c(OC)c(OC)c4)no3)CC2=O)cc1Cl (centres undefined),-26%,.,-19%,-18%[59 µM],65%,.
CCn1nnc2cc(C(=O)Nc3cccc(Cl)c3)ccc21,-14%,.,3%,1%[59 µM],16%,.
Cc1cc(C)c(S(=O)(=O)c2ccccc2)c(OC(=O)c2ccc(Cl)cc2Cl)n1,-22%,.,56µM*,19%,103%,6%
O=C(Nc1nc2ccc(S(=O)(=O)N3CCCC3)cc2s1)c1ccc(F)cc1,-2%,.,3%,-6%[59 µM],46%,.
CSCC[C@H](NC(=O)[C@H](Cc1ccc(OS(=O)(=O)O)cc1)NC(=O)[C@@H](N)CC(=O)O)C(=O)NCC(=O)N[C@@H](Cc1c[nH]c2ccccc12)C(=O)N[C@@H](CCSC)C(=O)N[C@@H](CC(=O)O)C(=O)N[C@@H](Cc1ccccc1)C(N)=O,.,.,.,.,.,-14%
OC(CNCC#Cc1ccccc1)c1ccccc1 (centres undefined),-14%,0%[11.4 µM],-26%,?,36%,18%
Cc1cc2nn(-c3cccc4ccccc34)nc2cc1N,2%[57.1 µM],-1%,?,3.5µM*,20%,-5%
CCN(CC)CCC[C@H](C)Nc1c2ccc(Cl)cc2nc2ccc(OC)cc12,.,.,.,?,.,16%
CN(C)c1ccc(C(=O)Nc2nnc(C3=COCCO3)o2)cc1,79µM*,.,.,-3%,29%,6%
Cc1ccc(-n2nc3c(=O)n(CC(=O)NCCc4ccc(Cl)cc4)nc(C)c3c2C)cc1,-34%,.,79µM*,?,12%[57 µM],-30%
O=C(Cc1ccccc1F)Nc1cccc2cccnc12,11%,19%,10%,33%[59 µM],42%,10%
COC(C(=O)N/N=C(\C)CC(=O)Nc1ccc(N(C)C)cc1)c1ccccc1 (centres undefined),-26%,-12%,-21%,16µM*,11%,-12%
c1coc(-c2nnc(-c3ccco3)nn2)c1,25µM*,.,20µM*,20µM*,45µM*,-65%
COc1ccc(S(=O)(=O)Nc2ccc3c(c2)CCC3)cc1,10µM*,.,6%,-8%,-12%,4%
CC1CCN(c2cc(N)c(Cl)cc2[N+](=O)[O-])CC1,?,-5%,?,50µM*,-17%,1%
C1CCN=C(Nc2nn[nH]n2)CC1,7.9µM*,.,79µM*,?,-2%,-9%
O=C(CSc1nc2ccccc2c2nc(-c3ccccc3)nn12)Nc1ccc(Br)cc1,-6%,.,0%,-1%[59 µM],15%,.
COCC(C)NCc1cccc([N+](=O)[O-])c1 (centres undefined),3.2µM*,3%,50µM*,20µM*,?,-6%
SMILES,JMJD2A Tudor inh,L3MBTL1 inh,BAZ2B block,G9a block,HP1b binding inh,Sfp inh
Cc1ccccc1Nc1scc(-c2ccc(Cl)cc2)[n+]1-c1ccccc1C,?,?,7.9µM*,20µM*,?,10%
O=C(COC(=O)c1ccc(Br)o1)NCc1ccco1,79µM*,.,.,.,-7%,.
CN(C)c1ccc(/C=C(\NC(=O)c2ccccc2)C(=O)NCc2cccnc2)cc1,-10%,.,-17%,40µM*,-3%,13%
O=c1onc(-c2ccccc2Cl)n1-c1ccccc1Cl,5%,.,.,.,20%,.
CCn1c(=O)n(CC)c2cc(N3CCCCC3)c(NC(=O)Nc3ccccc3Cl)cc21,?,.,-38%,?,18%,.
O=c1[nH]c(-c2ccccn2)nc2sc(-c3ccccc3)cc12,?,-9%,45µM*,8.9µM*,47%,4µM*
O=C(CSc1nnc(CNC(=O)c2ccccc2)o1)Nc1nccs1,?,.,79µM*,35%,49%,13%
CC(c1ccccc1)C1C(C#N)=C(N)SC(N)=C1C#N (centres undefined),?,-3%,12%,16µM*,23%,22µM*
COc1ccc(NC(=O)c2cc(=O)c3ccc(C)c(C)c3o2)cc1Cl,-6%,.,-2%,-1%[59 µM],33%,.
C(=N\c1nccs1)/Nc1nccs1,35µM*,-1%,79µM*,28µM*,-77%,-21%
CCNc1nnc(SCC(=O)c2cc(C)n(C3CC3)c2C)s1,-33%,-4%,-10%,50µM*,7%,.
COc1cc(/C=C/c2ccc3cccc([N+](=O)[O-])c3n2)ccc1OCC(=O)O,-19%,-15%,56µM*,40µM*,5%,2%
O=C(O)c1ccc(/C=C2/SC(=S)N(Cc3ccccc3)C2=O)cc1,?,.,?,?,2%,-2%
N#Cc1nc(Nc2ccc(Br)cc2)nc(NC2CCCC2)n1,-14%,.,.,.,.,.
O=c1[nH]c(Cc2ccccn2)nc2scc(-c3ccc(Cl)cc3)c12,-24%,2%,3%,40µM*,43%,-26%
O=C(c1ccc2ccccc2c1)N1CCN(Cc2ccccc2)CC1,-9%,.,-8%,-2%,-2%,4%
O=C(Nc1cccc(-c2cccc(Cl)c2)c1)C1CCN(Cc2ccon2)CC1,-28%,.,1%,17%,15%,-12%
c1cc2nc(C34CC5CC(CC(C5)C3)C4)[nH]c2cn1,22µM*,-2%,50µM*,14µM*,?,-25%
O=C(NCc1ccncc1)/C(=C\c1ccc(F)cc1)NC(=O)c1ccccc1,2%,8%,8%,-2%[59 µM],35%,9%
COc1ccc(/C=C/C(=O)c2ccc3c(c2)OCO3)c(OC)c1,-8%,-5%,2%,1%[59 µM],27%,-9%
